Source: PubChem BioAssay (NCATS)
Results filed as inconclusive are left out. The source made the active and inactive calls. Unless noted, calls come from the whole dose curve.

Columns and labels:
[1] = Cell Viability - BJ (AID 421); settings: BJ fibroblast viability, qHTS;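 note: potency is the fitted concentration of half-maximal effect; cells exposed to compound for 40 hours at 37 °C before readout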
Method in brief: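 Cytotoxicity as drop in intracellular ATP (CellTiter-Glo, 20 min RT) after 40 hr compound exposure of BJ fibroblasts at 37 °C. Titrations scaled between DMSO and 100 uM tamoxifen, Hill-fitted for AC50.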

[2] = Cell Viability - Jurkat (AID 426;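 active = dose-dependent loss of cell ATP signal giving a full or clear fitted curve, ranked by lower potency value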;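 note: potency is the fitted concentration of half-maximal effect; cells exposed to compound for 40 hours at 37 °C before ATP read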); settings: qHTS
Method in brief: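 Cells of the human T-cell leukemia line Jurkat (E6-1) are seeded at 5000 per well, treated with compound across a concentration range for 40 hours at 37 °C, then lysed with CellTiter-Glo; luminescence reports ATP.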

[3] = Cell Viability - Hek293 (AID 427;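 active = compounds whose dose-response curve shows a full or clear partial loss of cell viability, called from curve shape rather than a numeric limit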;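 note: potency is the fitted concentration of half-maximal effect; cells exposed to compound for 40 hours at 37 °C before reading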); settings: qHTS
Method in brief: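 Luminescent ATP content (CellTiter-Glo, 20 min at room temperature) was measured after a 40 hr, 37 °C compound exposure of HEK293 cells. AC50 values came from Hill-equation fits of qHTS concentration-response data normalized to DMSO and 100 uM tamoxifen.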

[4] = Cell Viability - HepG2 (AID 433); settings: qHTS;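 note: potency is the fitted concentration of half-maximal effect; potency for ATP loss meaning cytotoxicity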
Method in brief: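 HepG2 hepatocellular carcinoma cells (1500/well) were treated with compounds for 40 h at 37 °C in complete medium; intracellular ATP was read by CellTiter-Glo luminescence. Data were normalized to DMSO and 100 uM tamoxifen, and AC50 came from Hill fits.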

[5] = Cell Viability - MRC5 (AID 434); settings: MRC5 lung fibroblast viability, qHTS;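 note: potency is the fitted concentration of half-maximal effect; potency reflects cytotoxicity seen as loss of intracellular ATP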
Method in brief: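 AC50 values come from Hill-equation fits of intracellular ATP loss, measured by CellTiter-Glo luminescence. Normal lung fibroblasts (MRC5) had 40 hr compound treatment at 37 C, normalized between DMSO and 100 uM tamoxifen.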

[6] = Cell Viability - SK-N-SH (AID 435); settings: SK-N-SH neuroblastoma cell viability qHTS;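 note: potency is the fitted concentration of half-maximal effect; compound exposure lasted 40 h at 37 °C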
Method in brief: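 SK-N-SH human neuroblastoma cells (1500/well) were exposed to compounds in complete medium for 40 h at 37 °C, and intracellular ATP was then measured by CellTiter-Glo luminescence. AC50 was taken from Hill fits, normalized to DMSO and 100 uM tamoxifen.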

[7] = target: Mitogen-activated protein kinase 10 (Mus musculus) (UniProt Q61831); assay: JNK3 AlphaScreen Assay (AID 530; active = well fitted curve in either direction with a large enough effect, not every such curve was filed as active;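 note: kinase came from lysate of stimulated human HepG2 cells; signal reports phosphorylation of biotinylated GST-cJun 1-79 at Ser73 with 10 µM ATP; % is set by controls: 0 for no effect and ±100 for the full control effect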); settings: JNK3 lysate, c-Jun phosphorylation; series mostly up to 57.1 µM
Method in brief: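 qHTS titrations with 15 min compound pre-incubation before adding ATP (10 uM final). Read-out: AlphaScreen of Ser73-phosphorylated biotin-GST-cJun using HepG2 lysate JNK3 activated by IL-1β and TNFα.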

[8] = Cell Viability - N2a (AID 540; active = well fitted curve in the direction sought with a large enough effect; an effect the other way counts as inactive or inconclusive;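 note: plate controls were DMSO alone for no effect and tamoxifen control for full effect; nearly all actives have a fitted effect of over 45% in size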); settings: N2a mouse neuroblastoma cell viability; activity change, negative = cytotoxicity: at 92.2 µM (top of the series)
Method in brief: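 Cytotoxicity was scored as loss of cellular ATP in N2a cells, a mouse neuroblastoma line. Compounds are applied in a qHTS concentration series for 40 hr at 37 °C.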

[9] = Cell Viability - NIH 3T3 (AID 541; active = well fitted curve in the direction sought with a large enough effect; an effect the other way counts as inactive or inconclusive;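 note: plate controls were DMSO alone for no effect and tamoxifen positive control for full effect; nearly all actives have a fitted effect of over 25% in size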); settings: NIH 3T3 cell viability, qHTS; activity change, negative = cytotoxicity: at 92.2 µM (top of the series)
Method in brief: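 Cells seeded at 1000/well, rested 5 hr at 37 °C, then dosed and incubated 40 hr at 37 °C. CellTiter-Glo added, 20 min room temperature, luminescence read. AC50 by Hill fit.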

[10] = Cell Viability - HUV-EC-C (AID 542; active = well fitted curve in the direction sought with a large enough effect; an effect the other way counts as inactive or inconclusive; note: % is set by controls: 0 for no effect and ±100 for the full control effect; nearly all actives have a fitted effect of over 35% in size); settings: HUV-EC-C endothelial cell viability, qHTS; series mostly up to 92.2 µM
Method in brief: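 Cells were seeded at 1000 per well and incubated 5 hr at 37 °C before compound addition. After 40 hr at 37 °C, CellTiter-Glo reagent was added for 20 min and luminescence read. AC50 values came from Hill-equation modelling.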

C=C(C)C(=O)OC
inactive: Potency [1] > 92 µM | Potency [2] > 92 µM | Potency [3] > 92 µM | Potency [4] > 92 µM | Potency [5] > 92 µM | Potency [6] > 92 µM | outcome [7] | activity change, negative = cytotoxicity [8] 2.46% | Potency [9] | Potency [10]

Nc1cccc(N)c1
inactive: Potency [1] > 92 µM | Potency [2] > 92 µM | Potency [3] > 92 µM | Potency [4] > 92 µM | Potency [5] > 92 µM | Potency [6] > 92 µM | outcome [7] | activity change, negative = cytotoxicity [8] -0.534% | Potency [9] | Potency [10]

CCOC(C)(C)C
inactive: Potency [1] > 92 µM | Potency [2] > 92 µM | Potency [3] > 92 µM | Potency [4] > 92 µM | Potency [5] > 92 µM | Potency [6] > 92 µM | outcome [7] | activity change, negative = cytotoxicity [8] -6.59% | Potency [9] | Potency [10]

C1CCC2OC2C1 (stereo not given)
inactive: Potency [1] > 92 µM | Potency [2] > 92 µM | Potency [3] > 92 µM | Potency [4] > 92 µM | Potency [5] > 92 µM | Potency [6] > 92 µM | outcome [7] | activity change, negative = cytotoxicity [8] -14.9% | Potency [9] | Potency [10]

Cc1ccc2cccnc2c1
inactive: Potency [1] > 92 µM | Potency [2] > 92 µM | Potency [3] > 92 µM | Potency [4] > 92 µM | Potency [5] > 92 µM | Potency [6] > 92 µM | outcome [7] | activity change, negative = cytotoxicity [8] -6.28% | Potency [9] | Potency [10]

CCCCC(CC)COC(=O)CCCCC(=O)OCC(CC)CCCC (stereo not given)
inactive: Potency [1] > 92 µM | Potency [2] > 92 µM | Potency [3] > 92 µM | Potency [4] > 92 µM | Potency [5] > 92 µM | Potency [6] > 92 µM | outcome [7] | activity change, negative = cytotoxicity [8] 3.75% | Potency [9] | Potency [10]

Cc1cccc2sc(N)nc12
inactive: Potency [1] > 92 µM | Potency [2] > 92 µM | Potency [3] > 92 µM | Potency [4] > 92 µM | Potency [5] > 92 µM | Potency [6] > 92 µM | outcome [7] | activity change, negative = cytotoxicity [8] -1.12% | Potency [9] | Potency [10]

Cc1cccc(C)c1O
inactive: Potency [1] > 92 µM | Potency [2] > 92 µM | Potency [3] > 92 µM | Potency [4] > 92 µM | Potency [5] > 92 µM | Potency [6] > 92 µM | outcome [7] | activity change, negative = cytotoxicity [8] -7.98% | Potency [9] | Potency [10]

Nc1nc(CC(=O)O)cs1
inactive: Potency [1] > 92 µM | Potency [2] > 92 µM | Potency [3] > 92 µM | Potency [4] > 92 µM | Potency [5] > 92 µM | Potency [6] > 92 µM | outcome [7] | activity change, negative = cytotoxicity [8] 6.3% | Potency [9] | Potency [10]

CC(C)N(C)C
inactive: Potency [1] > 92 µM | Potency [2] > 92 µM | Potency [3] > 92 µM | Potency [4] > 92 µM | Potency [5] > 92 µM | Potency [6] > 92 µM | outcome [7] | activity change, negative = cytotoxicity [8] -3.04% | Potency [9] | Potency [10]

O=Cc1cccc(Br)c1
inactive: Potency [1] > 92 µM | Potency [2] > 92 µM | Potency [3] > 92 µM | Potency [4] > 92 µM | Potency [5] > 92 µM | Potency [6] > 92 µM | outcome [7] | activity change, negative = cytotoxicity [8] 0.0642% | Potency [9] | Potency [10]

Cc1ccc(C)o1
inactive: Potency [1] > 92 µM | Potency [2] > 92 µM | Potency [3] > 92 µM | Potency [4] > 92 µM | Potency [5] > 92 µM | Potency [6] > 92 µM | outcome [7] | activity change, negative = cytotoxicity [8] -9.8% | Potency [9] | Potency [10]

Cc1cccc(Br)c1
inactive: Potency [1] > 92 µM | Potency [2] > 92 µM | Potency [3] > 92 µM | Potency [4] > 92 µM | Potency [5] > 92 µM | Potency [6] > 92 µM | outcome [7] | activity change, negative = cytotoxicity [8] -13.7% | Potency [9] | Potency [10]

C=CCCCC
inactive: Potency [1] > 92 µM | Potency [2] > 92 µM | Potency [3] > 92 µM | Potency [4] > 92 µM | Potency [5] > 92 µM | Potency [6] > 92 µM | outcome [7] | activity change, negative = cytotoxicity [8] 6.23% | Potency [9] | Potency [10]

CCCOCC(C)OCC(C)O (stereo not given)
inactive: Potency [1] > 92 µM | Potency [2] > 92 µM | Potency [3] > 92 µM | Potency [4] > 92 µM | Potency [5] > 92 µM | Potency [6] > 92 µM | outcome [7] | activity change, negative = cytotoxicity [8] -9.53% | Potency [9] | Potency [10]

CCC(C)(C)C
inactive: Potency [1] > 92 µM | Potency [2] > 92 µM | Potency [3] > 92 µM | Potency [4] > 92 µM | Potency [5] > 92 µM | Potency [6] > 92 µM | outcome [7] | activity change, negative = cytotoxicity [8] -21.6% | Potency [9] | Potency [10]
